Our source for the normalised cell viability values is the supplement of paper PMC6609913.

Structures can show the parent of a compound that is named as a salt. ± gives the standard deviation of the averaged measurements. In all, about 1,300 compounds were measured (“normalised cell viability”: median about 1, lowest 2% from about 0.15 on). This is one part of a sample in which the lowest values are shown more often than they occur.

The experiment relates to V-C8 + BRCA2 (BRCA2-proficient hamster cells). Briefly: normalised cell viability (fraction of plate median); higher = more viable cells (less toxic). As to conditions: 5 µM. In short, it runs like this: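 Cell viability was measured with a resazurin assay, normalised to the plate median (modified robust per cent of sample) and averaged over triplicate wells. Hamster V-C8 cells lacking BRCA2 and V-C8 cells with BRCA2 restored were seeded in 96-well plates. After 24 h, library drugs from 10 mM DMSO stocks were added at a final 5 μM in 100 μl medium and left for 3 days (screen 1) or 6 days (screen 2), with solvent-only wells alongside.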

`Clc1cc(Cl)c(OCC#CI)cc1Cl` [Haloprogin]: the normalised cell viability reads like this: (treatment time: 3 days) 0.278 ± 0.01; (treatment time: 6 days) 0.247 ± 0.048.

In the case of `NC(=O)c1cc[n+](CC2=C(C(=O)[O-])N3C(=O)[C@@H](NC(=O)[C@@H](c4ccccc4)S(=O)(=O)O)[C@H]3SC2)cc1` [Cefsulodin sodium salt], the normalised cell viability reads like this: (treatment time: 3 days) 0.981 ± 0.043; (treatment time: 6 days) 1.06 ± 0.048.

Regarding `CN(C)C(=O)C(CCN1CCC(O)(c2ccc(Cl)cc2)CC1)(c1ccccc1)c1ccccc1` [Loperamide hydrochloride], the normalised cell viability is, setting by setting: (treatment time: 3 days) 0.687 ± 0.041; (treatment time: 6 days) 0.67 ± 0.057.

In the case of `CCCCC(C)(O)C/C=C/[C@H]1[C@H](O)CC(=O)[C@@H]1CCCCCCC(=O)OC` (mixture of isomers) [Misoprostol], the normalised cell viability reads like this: (treatment time: 3 days) 0.976 ± 0.09; (treatment time: 6 days) 1.03 ± 0.024.

`CC(=O)[C@@]12O[C@](C)(c3ccccc3)O[C@@H]1C[C@H]1[C@@H]3CCC4=CC(=O)CC[C@]4(C)[C@H]3CC[C@@]12C` [Algestone acetophenide]: the normalised cell viability came to 0.968 ± 0.025 (treatment time: 3 days) and 1.07 ± 0.1 (treatment time: 6 days).

On to `CCCN[C@H]1CCc2nc(N)sc2C1` [Pramipexole], for which the normalised cell viability is 0.9625 ± 0.0076 (treatment time: 3 days) and 0.987 ± 0.022 (treatment time: 6 days).

Consider `O=C(Oc1cccc2cccnc12)c1ccccc1` [Benzoxiquine], for which the normalised cell viability worked out at 0.791 ± 0.052 (treatment time: 3 days) and 0.738 ± 0.056 (treatment time: 6 days).

In the case of `COC(=O)C1=C(C)NC(C)=C(C(=O)OC(C)C)C1c1cccc2nonc12` (configuration not stated) [Isradipine], the normalised cell viability turned out to be 1.02 ± 0.032 (treatment time: 3 days) and 0.9264 ± 0.0066 (treatment time: 6 days).

Take `CC(C(=O)O)c1ccc2c(c1)[nH]c1ccc(Cl)cc12` (configuration not stated) [Carprofen]: the normalised cell viability (treatment time: 3 days) is 1.04 ± 0.11 and the normalised cell viability (treatment time: 6 days) came out at 1.04 ± 0.13.

As for `Nc1ccc(/N=N/c2ccccc2)c(N)n1` [Phenazopyridine hydrochloride], the normalised cell viability runs as follows: (treatment time: 3 days) 1.02 ± 0.039; (treatment time: 6 days) 1.04 ± 0.035.

`CN1C2CCCC1CC(NC(=O)c1nn(C)c3ccccc13)C2` (stereo not drawn) [Granisetron]: the normalised cell viability reads like this: (treatment time: 3 days) 1.03 ± 0.036; (treatment time: 6 days) 1.01 ± 0.017.

As to `CN[C@@H]1[C@H](O[C@H]2[C@H](O[C@H]3[C@H](O)[C@@H](O)[C@H](NC(=N)N)[C@@H](O)[C@@H]3NC(=N)N)O[C@@H](C)[C@]2(O)CO)O[C@@H](CO)[C@H](O)[C@H]1O` [Dihydrostreptomycin sulfate], the normalised cell viability reads like this: (treatment time: 3 days) 0.911 ± 0.07; (treatment time: 6 days) 0.983 ± 0.042.

Turning to `O=S(=O)(O)CCS` [Mesna], the normalised cell viability (treatment time: 3 days) came to 1.06 ± 0.07 and the normalised cell viability (treatment time: 6 days) was found to be 1.02 ± 0.024.

Take `NS(=O)(=O)c1cc2c(cc1C(F)(F)F)NC(Cc1ccccc1)NS2(=O)=O` (configuration not stated) [Bendroflumethiazide]: the normalised cell viability came to 0.992 ± 0.096 (treatment time: 3 days) and 1.03 ± 0.032 (treatment time: 6 days).

As to `CC(C)/N=c1\cc2n(-c3ccc(Cl)cc3)c3ccccc3nc-2cc1Nc1ccc(Cl)cc1` [Clofazimine], the normalised cell viability stood at 0.274 ± 0.021 (treatment time: 3 days) and 0.346 ± 0.037 (treatment time: 6 days).

As for `CC(=O)OCC(=O)[C@@]12OC(C)(C)O[C@@H]1C[C@H]1[C@@H]3C[C@H](F)C4=CC(=O)C=C[C@]4(C)[C@@]3(F)[C@@H](O)C[C@@]12C` [Fluocinonide], the normalised cell viability is, setting by setting: (treatment time: 3 days) 1.04 ± 0.017; (treatment time: 6 days) 1.06 ± 0.04.

As for `Clc1cnccn1` [2-Chloropyrazine], the normalised cell viability is, setting by setting: (treatment time: 3 days) 1.02 ± 0.036; (treatment time: 6 days) 1.02 ± 0.071.

As to `CCCCCN(CCCCC)C(=O)C(CCC(=O)O)NC(=O)c1ccc(Cl)c(Cl)c1` (stereo not drawn) [Lorglumide sodium salt], the normalised cell viability stood at 1 ± 0.032 (treatment time: 3 days) and 1.04 ± 0.015 (treatment time: 6 days).

For `CCOC(=O)[C@H](CCc1ccccc1)N[C@H]1CCc2ccccc2N(CC(=O)O)C1=O` [Benazepril HCl], the normalised cell viability runs as follows: (treatment time: 3 days) 1.03 ± 0.018; (treatment time: 6 days) 1.07 ± 0.029.

As for `CN1[C@@H]2CC[C@H]1C[C@@H](OC(=O)c1c[nH]c3ccccc13)C2` [Tropisetron HCl], the normalised cell viability turned out to be 1.05 ± 0.12 (treatment time: 3 days) and 1.24 ± 0.074 (treatment time: 6 days).

As to `CC(=O)OCC(=O)[C@@]1(O)[C@H](C)C[C@H]2[C@@H]3CCC4=CC(=O)C=C[C@]4(C)[C@@]3(F)[C@@H](O)C[C@@]21C` [Dexamethasone acetate], the normalised cell viability (treatment time: 3 days) came to 1.08 ± 0.057 and the normalised cell viability (treatment time: 6 days) is 1.02 ± 0.056.

For the compound `CCCCCCC[N+](CC)(CC)CCCCc1ccc(Cl)cc1` [Clofilium tosylate], the normalised cell viability is, setting by setting: (treatment time: 3 days) 0.897 ± 0.063; (treatment time: 6 days) 0.935 ± 0.094.

Consider `CC1CC(OC(=O)c2ccccc2O)CC(C)(C)C1` (configuration not stated) [Homosalate], for which the normalised cell viability was found to be 1.03 ± 0.04 (treatment time: 3 days) and 1.02 ± 0.074 (treatment time: 6 days).

With `CC1CNc2c(cccc2S(=O)(=O)N[C@@H](CCCNC(=N)N)C(=O)N2CC[C@@H](C)C[C@@H]2C(=O)O)C1` (some centres not stated) [Argatroban], the normalised cell viability is 1.203 ± 0.0019 (treatment time: 3 days) and 1.12 ± 0.14 (treatment time: 6 days).

Consider `CN(C)CCC=C1c2ccccc2C=Cc2ccccc21` [Cyclobenzaprine hydrochloride], for which the normalised cell viability reads like this: (treatment time: 3 days) 1.06 ± 0.062; (treatment time: 6 days) 1.08 ± 0.034.

With `CNC(=O)c1c(I)c(C(=O)NCC(=O)Nc2c(I)c(C(=O)O)c(I)c(C(=O)NCCO)c2I)c(I)c(N(C)C(C)=O)c1I` [Ioxaglic acid], the normalised cell viability reads like this: (treatment time: 3 days) 1 ± 0.058; (treatment time: 6 days) 1.11 ± 0.086.

Turning to `CC[C@H](C)C(=O)O[C@H]1C[C@@H](C)C=C2C=C[C@H](C)[C@H](CC[C@@H]3C[C@@H](O)CC(=O)O3)[C@H]21` [Lovastatin], the normalised cell viability is, setting by setting: (treatment time: 3 days) 0.19 ± 0.015; (treatment time: 6 days) 0.153 ± 0.019.

Regarding `COc1ccc(C(=O)CC(=O)c2ccc(C(C)(C)C)cc2)cc1` [Avobenzone], the normalised cell viability runs as follows: (treatment time: 3 days) 1.02 ± 0.057; (treatment time: 6 days) 1.04 ± 0.12.

As to `NC(N)=Nc1nc(CSCC/C(N)=N/S(N)(=O)=O)cs1` [Famotidine], the normalised cell viability is, setting by setting: (treatment time: 3 days) 1.16 ± 0.079; (treatment time: 6 days) 1.1 ± 0.096.

On to `C[N+](C)(C)CCOC(N)=O` [Carbachol], for which the normalised cell viability stood at 0.953 ± 0.043 (treatment time: 3 days) and 1.01 ± 0.036 (treatment time: 6 days).

On to `COC(=O)C1=C(C)NC(C)=C(C(=O)OC2CCCN(Cc3ccccc3)C2)C1c1cccc([N+](=O)[O-])c1` (configuration not stated) [Benidipine hydrochloride], for which the normalised cell viability reads like this: (treatment time: 3 days) 0.988 ± 0.065; (treatment time: 6 days) 0.97 ± 0.04.
